Compound activity deposited in PubChem by National Center for Advancing Translational Sciences (NCATS).
An excerpt weighted towards active compounds, which were near 11% of everything screened.
Vaccinia mCherry – qHTS for Stage-Specific Inhibitors of Vaccinia Orthopoxvirus: mCherry Reporter Primary qHTS | Vaccinia virus mCherry reporter infection, fluorescence | Potency, µM (top dose mostly 36.5 µM), without a hit: at the top dose activity change, negative = inhibition, most hits filed as inhibitors | actives 0.63% (n = 310,000) | AID 720579, 2013; calls by dose curve; tested in A549 cells; also: potency is read from the fitted curve at half-maximal effect; % is scaled to controls: 0 for no effect and ±100 for the full control effect; nearly all actives have a fitted effect of over 35% in size
Vaccinia Venus – qHTS for Stage-Specific Inhibitors of Vaccinia Orthopoxvirus: Venus Reporter Primary qHTS; Vaccinia virus Venus reporter expression, fluorescence; Potency, µM (top dose mostly 36.5 µM), inactives show at the highest dose activity change, negative = inhibition, usual class: inhibitors; actives 0.46% (n = 330,000); AID 720580, 2013; calls by dose curve; tested in A549 cells; also: potency is read from the fitted curve at half-maximal effect; % is scaled to controls: 0 for no effect and ±100 for the full control effect; nearly all actives have a fitted effect of over 30% in size
Pf growth 48h – Primary qHTS for delayed death inhibitors of the malarial parasite plastid, 48 hour incubation. AID 504832, 2011. P. falciparum luciferase growth in erythrocytes, 48 h. actives 5.9% (n = 310,000). Potency, µM (highest dose often 28.7 µM), without a hit: top-dose activity change, negative = inhibition, actives largely listed as inhibitors; also: potency is read from the fitted curve at half-maximal effect; % is scaled to controls: 0 for no effect and ±100 for the full control effect
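Luciferase-expressing P. falciparum in infected erythrocytes (2% hematocrit, 0.1% parasitemia final) in RPMI 1640/0.5% Albumax were exposed to compound for 48 hours at 37 C, 5% CO2; growth read as luminescence.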
HCV inh – qHTS Assay for Inhibitors of Hepatitis C Virus (HCV); AID 651820, 2012; actives 3.4% (n = 340,000); Potency, µM (doses to about 41.8 µM), for the others: at the highest dose activity change, negative = inhibition, usual class: inhibitors; Huh7.5.1 HCVcc-Cre infection, luciferase reporter, 44 h; also: potency is read from the fitted curve at half-maximal effect; % is scaled to controls: 0 for no effect and ±100 for the full control effect
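Whole-lifecycle infectious HCVcc-Cre system; cells 1,000/well, compound then virus (~0.5 moi) added 4 h after plating, 44 h culture. Luciferase read 15 sec following 15 min substrate incubation, room temp.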
Pf growth 96h – Primary qHTS for delayed death inhibitors of the malarial parasite plastid, 96 hour incubation | P. falciparum luciferase reporter growth, 96 h | Potency, µM (top dose mostly 28.7 µM), without a hit: at the highest dose activity change, negative = inhibition, usual class: inhibitors | actives 6.9% (n = 320,000) | AID 504834, 2011; also: potency is read from the fitted curve at half-maximal effect; % is scaled to controls: 0 for no effect and ±100 for the full control effect
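P. falciparum expressing integrated firefly luciferase, in erythrocytes at 2% hematocrit, 0.05% parasitemia, incubated with compounds 96 h at 37 C, 5% CO2. Growth inhibition read as loss of luminescence; two-generation exposure targets delayed-death apicoplast inhibitors.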
NS1 inh – qHTS Assay for Inhibitors of Influenza NS1 Protein Function; Potency, µM (top dose mostly 46.1 µM), for the others: at the top dose activity, positive = more growth; actives 0.4% (n = 270,000); calls by dose curve; also: potency is read from the fitted curve at half-maximal effect; actives are rising curves; nearly all actives have a fitted effect of over 50% in size
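Growth recovery, yeast-based: influenza A NS1 expressed in S. cerevisiae causes slow growth, and suppressors are detected by OD600. The parent strain without NS1 is used as positive control.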
Flu NS1 inh – Assay for Inhibitors of Influenza NS1 Protein Function: Hit Validation. activity change, negative = inhibition, % at 32.9 µM. shares compounds with NS1 inh. 1,400 tested, under 10 active. influenza NS1 function cell assay, 15-point titration. AID 492980, 2010; calls by dose curve; also: 0% is about no effect
PR8 titer – Assay for Inhibitors of Influenza NS1 Protein Function: Influenza virus replication assay in MDCK cells infected with virus A/PR/8/34 | actives 30% (n = 95) | virus titer (log TCID50), log10 TCID50 at 5 µM | MDCK infected influenza A/PR/8/34, virus titer TCID50; hits give low values | shares compounds with NS1 inh; call rule not given here
* marks the source's active call; other numbers are inactive results. Unless noted, calls follow the shape of the dose curve; as a rule, active = well fitted inhibition curve with a large enough effect; inconclusive = small, poorly fitted or top-dose-only effect, or another doubt; inactive = no such curve, though single readings can be large or run the other way.

How did Cc1cc2cc(CNS(=O)(=O)c3ccc4ccccc4c3)ccc2n1C do in these assays?
Vaccinia mCherry: -10.3%; Vaccinia Venus: 14.7%; Pf growth 48h: inconclusive; HCV inh: 9.3%; Pf growth 96h: inconclusive; NS1 inh: 10µM*; Flu NS1 inh: -22.4

Results for Cc1ccc(-c2nnc(NCc3nc4ccccc4[nH]3)c3ccccc23)cc1S(=O)(=O)N(C)C ?
Vaccinia mCherry: -13.2%; Vaccinia Venus: -20.4%; Pf growth 48h: 13.1µM*; HCV inh: inconclusive; Pf growth 96h: inconclusive; NS1 inh: 5.62µM*; Flu NS1 inh: 9.7; PR8 titer: 7.5*

What do the screens show for `CCC(c1nnnn1C1CCCCC1)N1CCN(C(=O)c2ccco2)CC1` (stereo unspecified)?
Vaccinia mCherry: 6.1%; Vaccinia Venus: -1.8%; Pf growth 48h: inconclusive; HCV inh: 7.7%; Pf growth 96h: -1.3%; NS1 inh: -16.3%

How did CCOC(=O)CC(=O)NC(C)(C)CCCCC(C)(C)NC(=O)CC(=O)OCC do in these assays?
Vaccinia mCherry: inactive; Vaccinia Venus: -7.5%; Pf growth 48h: 12.8%; HCV inh: 0.4%; Pf growth 96h: 0.5%; NS1 inh: -7.1%

How did C[C@H](NC(=O)c1nc[nH]c1C(=O)N[C@@H](Cc1ccccc1)C(=O)OCc1ccccc1)C(=O)OCc1ccccc1 do in these assays?
Vaccinia mCherry: -26.1%; Vaccinia Venus: -9.8%; Pf growth 48h: inconclusive; HCV inh: -6.6%; Pf growth 96h: inconclusive; NS1 inh: 7.94µM*; Flu NS1 inh: 16.9

What do the screens show for `C/C(=N\NC(=O)c1cccc(S(=O)(=O)N2CCCC2)c1)c1ccc(C)cc1`?
Vaccinia mCherry: -22.9%; Vaccinia Venus: -16.4%; Pf growth 48h: inconclusive; HCV inh: -10.4%; Pf growth 96h: -21.6%

Results for CN(C)CCNC(=O)c1ccc(-n2c(-c3ccccc3)cc3c2CCCCC3)cc1 ?
Vaccinia mCherry: inactive; Vaccinia Venus: -22.9%

What do the screens show for `Cn1cnnc1SCC(C)(C)NS(=O)(=O)c1ccc(Cl)cc1`?
Vaccinia mCherry: 6.7%; Vaccinia Venus: -3.1%; Pf growth 48h: 1.2%; HCV inh: -4.9%; Pf growth 96h: inconclusive; NS1 inh: inconclusive; Flu NS1 inh: -7.2

Results for C=CCN1CC[C@]23c4c5ccc(O)c4OC2C(=O)CC[C@@]3(O)C1C5 (stereo partly specified) ?
Vaccinia mCherry: inactive; Vaccinia Venus: -14.4%; Pf growth 48h: -8.3%; HCV inh: 2.51µM*; Pf growth 96h: 83.1%; NS1 inh: 12.6µM*; Flu NS1 inh: -16.8

What do the screens show for `CCC(=O)Nc1ccc(Cl)c(NC(=S)NC(=O)c2cc3ccccc3o2)c1`?
Vaccinia mCherry: inactive; Vaccinia Venus: -9.2%; Pf growth 48h: 16.7%; HCV inh: inconclusive; Pf growth 96h: -8.5%; NS1 inh: inconclusive; Flu NS1 inh: 4.6

Results for COc1ccc(/C=N/NC(=O)c2ccn[nH]2)cc1COc1ccc(Cl)cc1Cl ?
Vaccinia mCherry: -29.0%; Vaccinia Venus: -21.4%; Pf growth 48h: inconclusive; HCV inh: -20.1%; Pf growth 96h: -12.9%; NS1 inh: 19.2%

How did O=C(CCSc1ccc(Cl)cc1)NC1CCCCC1 do in these assays?
Vaccinia mCherry: inactive; Vaccinia Venus: -11.1%; Pf growth 48h: inconclusive; HCV inh: 2.6%; Pf growth 96h: 0.6%; NS1 inh: inconclusive; Flu NS1 inh: -1.2
